Test results reported in PubChem BioAssay AID900 (National Center for Advancing Translational Sciences (NCATS), 2007).
Hit rate of the full screen: of about 75,000 compounds, about 20 (0.03%) were called active. Inconclusive results (about 1%) are left out. The list is a sample of the results. Values without a mark were called inactive. The call rests on the fitted dose curve; in most records, active means well fitted inhibition curve with a large enough effect; inconclusive means small, poorly fitted or top-dose-only effect; inactive means flat fitted curve, though single readings scatter.

Each compound was assayed against Caspase-1 (Homo sapiens) (UniProt P29466) (assay: qHTS Assay for Allosteric/Competitive Inhibitors of Caspase-1). Details: Caspase-1 enzyme, Ac-WEHD-AFC fluorogenic rate; series mostly up to 57.5 µM; activity change, negative = inhibition: at the top concentration.
From the text: NIH Molecular Libraries Screening Centers Network [MLSCN]
NIH Chemical Genomics Center [NCGC]
PI Name: Dr. James Wells,
Dr. Enrique Perez-Paya, Dr.Janice Williams, Dr. Dennis Wolan, a person
The caspases (Cysteine Aspartyl Protease) comprise a related family of 14 dimeric proteases that are critical mediators of apoptosis (programmed cell death) and inflammation. The caspases represent an important class of drug targets for stroke, ischemia, cancer and inflammatory diseases. […] One goal of this project was to identify compounds that act as allosteric inhibitors via stabilizing the procaspase form of the enzyme. Previous work in Well's laboratory has shown that such allosteric inhibitors can be identified and these act by binding at the dimer interface of enzyme (Hardy, Lam et al., 2004).
The biochemical assay was configured using purified caspase 1 at a high enzyme concentration to promote formation of the homodimers and thus facilitate the identification of allosteric inhibitors. The overall goal was to identify reversible inhibitors with better drug-like properties than the currently available set of aspartyl-containing peptidomimetics that covalently bind the active site. Caspase 1 was assayed using the profluorescent substrate Ac-WEHD-AFC. After initiation of the assay with substrate the plates were rapidly read using an automated robotic system (Kalypsys, Inc.) to maintain consistent timing. A kinetic mode of detection was used where the initial rate was collected (estimated final product formation was ~10%). Compounds were screened as a concentration-titration series that ranged from 57 uM to 0.7 nM. Below is the protocol used for caspase 1.
NCGC Assay Protocol Summary:
Caspase 1 was prepared in buffer (50 mM HEPES pH 7.5, 50 mM KCl, 200 mM NaCl, 10 mM DTT, 0.1% CHAPS) at a concentration of 66.6 nM and 3 uL was dispensed to all wells using black solid Kalypsys 1536-well plates. 20 nL of DMSO containing compounds was added using a pin-tool (Kalypsys Inc.) to columns 5-48. Then 20 nL of DMSO solution from a control plate was added to columns 1-4. Controls were: Column 1, 16 point titration with each concentration in duplicate (1:1 dilutions in DMSO; final starting concentration was 57 uM) of the caspase 1 inhibitor Ac-WEHD-CHO (Alexis Biochemicals); Column 2, a 16 point titration with each concentration in duplicate of the free AFC fluorophore prepared in DMSO (Alexis Biochemicals), final starting was 40 uM; Column 3 neutral (DMSO only) control; Column 4: DMSO alone, to serve as a negative control (no substrate was added). Then 1 uL of 20 uM the substrate Ac-WEHD-AFC (Alexis Biochemicals) prepared in the same buffer was dispensed to all wells except columns 2 and 4 and the plates were immediately transferred (< 1 min) to the Viewlux. The plates were then exposed using 405 nm excitation/520 nm emission filters for 4 sec and read at 20 sec intervals for 3 min. Final enzyme concentration was 50 nM and the final substrate concentration was 5 uM.
Concentration-response curves were fitted to the data calculated from slope of the linear regression of fluorescent intensity versus time (the rate). The concentration-effect curves were then classified based on curve quality (r2), response magnitude and degree of measured activity. […] Inconclusive compounds had appreciable concentration-dependent effects on both the measured rate and the interpolated basal fluorescence intensity at the start of the reaction but where the basal fluorescent intensity was marginal (e.g. < 10-fold). Inconclusive compounds also encompass highly fluorescent compounds (>100-fold increases in fluorescent intensities values relative to controls) where artificial concentration-dependent decreases in the rate occurred at high compound concentrations due to fluorescent interferences.
Keywords: Caspase 1, proteases, profluorescent, MLSMR, MLSCN, NIH Roadmap, qHTS, NCGC

SMILES | activity change, negative = inhibition
CC1(C)SC2C(NC(=O)COc3ccccc3)C(=O)N2C1C(=O)O (configuration not stated) | 1.65%
O=c1ccc2cc(S(=O)(=O)N3CCN(c4ccccc4)CC3)ccc2o1 | 0.0604%
CCOC(=O)[C@]1(C(/C=C/c2ccco2)NC(=O)OC)CCCC1=O (some centres not stated) | -4.71% [at 11.5 µM]
Cc1cnc(CNc2nc(-c3cccnc3)nc3ccccc23)cn1 | -2.26%
O=C(COc1ccccc1)NCCc1nc2ccccc2[nH]1 | 0.143%
COc1ccc(CNc2ncncc2-c2ccccc2OC)c(OC)c1 | -0.391%
CCC[C@@H]1C[C@@]1(CCC)C(NC(=O)c1ccc(-c2ccccc2)cc1)c1cccc(Cl)c1 (some centres not stated) | -0.862%
Cc1cccc(-c2cc(=O)c3cc(C)ccc3o2)c1 | -3.23%
COc1ccc(/C=C/NC(=O)c2ccc(OC)cc2)cc1 | -1.51% [at 11.5 µM]
O=C(CN1CCOCC1)Nc1cc(Cl)ccc1Cl | 1.19%
COC(=O)NC(c1ccccc1)[C@]1(C(C)=O)CCCC1=O (some centres not stated) | 0.536% [at 11.5 µM]
Cc1c2c(nc3ccccc13)-c1cccc(=O)n1C2 | -3.06%
COc1ccc(C2CC(=O)c3c(O)cc(OC4OC(COC5OC(C)C(O)C(O)C5O)C(O)C(O)C4O)cc3O2)cc1O (configuration not stated) | -1%
CC(=O)/C(=N\N=C(N)N)c1ccccc1 | -1.52% [at 11.5 µM]
C[C@]12C=CC(=O)C=C1CC[C@@H]1[C@@H]2C(=O)C[C@@]2(C)[C@H]1CC[C@]2(O)C(=O)CO | -1.44%
CC1=C(/C=C/C(C)=C/C=C/C(C)=C/C=C/C=C(C)/C=C/C=C(C)/C=C/C2=C(C)CCCC2(C)C)C(C)(C)CCC1 | 3.19%
O=C1[C@H]2[C@H]3[C@H](O)[C@H](O)C/C(=N/OCc4ccccc4)[C@H]3CC[C@@H]2C(=O)N1Cc1ccccc1 | -0.986% [at 11.5 µM]
COC(=O)[C@@H]1C[C@@]2(O)[C@H](O)[C@H](O)[C@H](O)C[C@H]2N1Cc1ccc(C(C)(C)C)cc1 | 0.555%
CC1(C)C(=O)C2(CCCCC2)C(=O)OC1c1cccs1 (configuration not stated) | -5.44%
CCOc1ccccc1C1NC(=O)NC(C)=C1C(=O)OCc1ccco1 (configuration not stated) | -1.34%
CN(C)c1cc2c(Nc3ccc4c(cnn4Cc4ccccc4)c3)ncnc2cn1 | 1.68%
O=C(NCCN=C1NS(=O)(=O)c2ccccc21)c1ccc(S(=O)(=O)N2CCOCC2)cc1 | -1.5%
CC1CCCCN1CCCNC(=O)c1ccc(-n2c(=O)c(=O)[nH]c3ccccc32)cc1 (configuration not stated) | -1.66%
Nc1ncnc2c1ncn2C1CC(O)C(CO)O1 (configuration not stated) | inactive

SMILES | activity change, negative = inhibition
Cc1nnc(N(Cc2ccco2)C(=O)c2ccno2)s1 | -3.12%
Cc1cc(Cl)ccc1N1C(=O)CC(SCCC(=O)O)C1=O (configuration not stated) | -0.329%
Cc1cc(C(=O)N2CCN(c3ccccn3)CC2)c(C)o1 | -1.81%
CC(=O)OC1CCC2(O)CC1(C)CCC1C2CC1(C)C (configuration not stated) | 1.71%
O=S(=O)(c1ccccc1)N1CCC2(CC1)CN(Cc1nccs1)C2 | 0.431%
COc1ccc2c3c1OC1CC(O)C=C[C@@]31CCN(C)C2 (some centres not stated) | 2.42%
COc1c2c(cc3occ(-c4ccc5c(c4)OCO5)c(=O)c13)OC(C)(C)C=C2 | -5.85%
Cc1cc(C(=O)COC(=O)c2cccs2)c(C)n1-c1c(C)n(C)n(-c2ccccc2)c1=O | 1.16%
CC(C)CO | -2.94%
CC1(C)OC2CC(=O)OC[C@@]23C1CC(=O)[C@]1(C)C3CC[C@@]2(C)C(c3ccoc3)OC(=O)C3O[C@@]321 (some centres not stated) | -1.49%
O=C(NCCSc1ccccc1)c1ccco1 | 0.764%
CN1CC(=O)N=C1N | -2.03%
COc1cc(OC)c2c(c1Cl)OC1(C2=O)C(O)=CC(=O)CC1C (configuration not stated) | 0.226%
O=C1OC(C(O)CO)C(O)=C1O (configuration not stated) | 0.0953%
COC(=O)[C@@]1(Cc2ccccc2)[C@H]2c3cc(C(=O)N(C)C)n(CCSCCO)c3C[C@H]2CN1C(=O)c1ccccc1 | 2.77%
C=C1C(=O)C23C(O)C1CCC2[C@]12COC3(O)C(O)C1C(C)(C)CC[C@H]2O (some centres not stated) | 0.517%
Oc1ccc2ccccc2c1C=NCc1c(O)ccc2ccccc12 | -2.14% [at 11.5 µM]
Cc1cn(COC/C=C/c2ccccc2)c(=O)[nH]c1=O | 1.02%
CC(C)=CCC/C(C)=C/CC/C(C)=C/CC/C(C)=C/CO | 2.21%
CCc1c(C)c2c(C)[nH]nc2oc1=O | -0.196%
CCCC[C@@H]1C[C@H]1C(NC(=O)c1ccc(-c2ccccc2)cc1)c1ccc(-c2ccccc2)cc1 (some centres not stated) | -1.23%
Cc1c(C(=O)OCc2cc(=O)n3cc(Br)ccc3n2)oc2ccccc12 | -0.19%
FC(F)(F)c1ccc(CN2C[C@@H]3C(c4ccccc4)C4(c5ccccc5)CC3(C4)[C@H]2c2ccccc2)cc1 (some centres not stated) | 3.32%
